Reference: the supplement of paper PMC6555819

The sequences below were run on PXR:RXRa (NR concentration 270 nM, RXRa partner concentration 90 nM) (assay: PBM binding z-score (relative to random genomic background probes); higher = stronger binding; sequences stand for … in GC…GCGATTGACAGCGTAGAATGAAGG).
How it was run: (§1)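 Antibodies against each partner of ligand-free nuclear receptor dimers (one per run) detected binding on custom Agilent 4×180K protein-binding microarrays after 1 h incubation. The double-stranded probes had 34-nt variable regions carrying direct-repeat seeds, single-nucleotide variants, half-site ablations and random human genomic background sequences. Binding z-scores, from regression-normalized fluorescence, use the random background probes as reference.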

Sequence | PBM binding z-score
CTATGTAGGTTAAGGGGGTCATTCAGTTTGAAAG | 6.09
CCGAGTAGGTTACGAGGGGGCCTTCAGTGCGAAT | 1.73
CCGAGTAGGTTACGAGGGGGCATTCACTGCGAAT | 4.44
CCGAGTAGGTTACGAGGGGGCATTCATTGCGAAT | 4.23
CTATATAGGTTAAGGGGGTCATTCAGTTTGAAAG | 6.35
CAGAGTAGGTTACGAGGGGGCATTCAGTGCGAAT | 4.86
CTATGTAGGTTAAGGGGTTCATTCAGTTTGAAAG | 5.14
CCGAGTAGGTTACGAGGCGGCATTCAGTGCGAAT | -0.147
CTAAGTAGGTTAAGGGGGTCATTCAGTTTGAAAG | 5.74
TCGAGTAGGCTACGGGGGCATTCAGGGATGAAGA | 1.77
CCATGTAGGTTAAGGGGGTCATTCAGTTTGAAAG | 5.83
CTATGTAGGTTAAGGGTGTCATTCAGTTTGAAAG | 1.38
CTATGTAGGCTAAGGGGGTCATTCAGTTTGAAAG | 5.12
CCGAGTAGGTTACGAGGGGGCTTTCAGTGCGAAT | 2.01
CTATGTAGGTTAAGGGGGTCATTCGGTTTGAAAG | 5.97
CTATGTTGGTTAAGGGGGTCATTCAGTTTGAAAG | 5.75
CCGAGTAGGTTACGAGGGGGCATCCAGTGCGAAT | 4.3

Each sequence was assayed on PXR homodimer (NR concentration 270 nM) in the same assay as above.
How it was run: as §1

Sequence | PBM binding z-score
CCGAGTAGGTTACGAGGGGGCATTCAATGCGAAT | 0.729
CCGAGTAGGTTACGAGGGGGCATTTAGTGCGAAT | 2.55
TCGAGTAGGTTACGGGGGGATTCAGGGATGAAGA | 2.74
CTGAGTAGGTTACGAGGGGGCATTCAGTGCGAAT | 4.99
CTATGTAGGTTAAGGGGGTCATACAGTTTGAAAG | 8.43
CTATGTAGGTTAAGGGGGTCTTTCAGTTTGAAAG | 1.64
CCGAGTAGGTTACGAGGGGGCAATCAGTGCGAAT | 2.9
CCGAGTAGGTTACCAGGGGGCATTCAGTGCGAAT | 5.81
TCGAGTCGGTTACGGGGGCATTCAGGGATGAAGA | 0.347
TCGAGTAGGTTACGGGGACATTCAGGGATGAAGA | -0.0868
CTATGTAGGTTAAGGGGGTCATTCCGTTTGAAAG | 4.83
CTATGTAGGTTGAGGGGGTCATTCAGTTTGAAAG | 10.2
CCGAGTGGGTTACGAGGGGGCATTCAGTGCGAAT | 5.23
CCGAGTAGGTTATGAGGGGGCATTCAGTGCGAAT | 5.74
CCGAGTAGGTAACGAGGGGGCATTCAGTGCGAAT | 4.31
CCGGGTAGGTTACGAGGGGGCATTCAGTGCGAAT | 4.47
CCGAGTAGCTTACGAGGGGGCATTCAGTGCGAAT | 5.04
CTATGAAGGTTAAGGGGGTCATTCAGTTTGAAAG | 13.8
CCGAGTAGGTTACGAGGAGGCATTCAGTGCGAAT | -0.429
CTCTGTAGGTTAAGGGGGTCATTCAGTTTGAAAG | 12

Sequence | PBM binding z-score
CTATGGAGGTTAAGGGGGTCATTCAGTTTGAAAG | 12.7
TCGAGTAGGTTACGGGGGCATTCACGGATGAAGA | 1.4
CTATGTAGGTTAAGGGGGTCATTCAGTTTGAAAG | 11.4
CCGAGTAGGTTACGAGGGGGCCTTCAGTGCGAAT | 0.533
CCGAGTAGGTTACGAGGGGGCATTCACTGCGAAT | 0.728
CCGAGTAGGTTACGAGGGGGCATTCATTGCGAAT | 0.535
CTATATAGGTTAAGGGGGTCATTCAGTTTGAAAG | 12.1
CAGAGTAGGTTACGAGGGGGCATTCAGTGCGAAT | 6.24
CTATGTAGGTTAAGGGGTTCATTCAGTTTGAAAG | 12.3
CCGAGTAGGTTACGAGGCGGCATTCAGTGCGAAT | -0.255
CTAAGTAGGTTAAGGGGGTCATTCAGTTTGAAAG | 11.4
TCGAGTAGGCTACGGGGGCATTCAGGGATGAAGA | 0.484
CCATGTAGGTTAAGGGGGTCATTCAGTTTGAAAG | 12.1
CTATGTAGGTTAAGGGTGTCATTCAGTTTGAAAG | 0.641
CTATGTAGGCTAAGGGGGTCATTCAGTTTGAAAG | 8.71
CCGAGTAGGTTACGAGGGGGCTTTCAGTGCGAAT | 0.241
CTATGTAGGTTAAGGGGGTCATTCGGTTTGAAAG | 12.4
CTATGTTGGTTAAGGGGGTCATTCAGTTTGAAAG | 10.8
CCGAGTAGGTTACGAGGGGGCATCCAGTGCGAAT | 2.67
